The text below walks through data of the supplement of paper PMC3545927.

This assay addresses furin, P09958. The assay is described as follows: furin cleavage Z-score vs untreated control; higher = more cleavage, active = 3.5 or more, inactive = 1 or less, 8 variable residues between constant flanks. An outline of the steps: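 In 50 mM HEPES pH 7.5 with CaCl2 and NaCl, purified furin was incubated with bead-anchored 8-mer peptide–cDNA fusions at 1:10 enzyme:substrate in 0.01 ml. Incubation times were 7.5, 15 and 30 min. DNA set free by cleavage was adapter-tagged by PCR and sequenced, with read counts taken as abundance. Log counts relative to furin-free reactions, after lowess adjustment and median absolute deviation scaling, form the cleavage Z-score.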

The other results are listed elsewhere or left out. How many sequences the whole screen found active is unknown.

furin, P09958, sequence (P09958 whole entry, the tested form may be a part): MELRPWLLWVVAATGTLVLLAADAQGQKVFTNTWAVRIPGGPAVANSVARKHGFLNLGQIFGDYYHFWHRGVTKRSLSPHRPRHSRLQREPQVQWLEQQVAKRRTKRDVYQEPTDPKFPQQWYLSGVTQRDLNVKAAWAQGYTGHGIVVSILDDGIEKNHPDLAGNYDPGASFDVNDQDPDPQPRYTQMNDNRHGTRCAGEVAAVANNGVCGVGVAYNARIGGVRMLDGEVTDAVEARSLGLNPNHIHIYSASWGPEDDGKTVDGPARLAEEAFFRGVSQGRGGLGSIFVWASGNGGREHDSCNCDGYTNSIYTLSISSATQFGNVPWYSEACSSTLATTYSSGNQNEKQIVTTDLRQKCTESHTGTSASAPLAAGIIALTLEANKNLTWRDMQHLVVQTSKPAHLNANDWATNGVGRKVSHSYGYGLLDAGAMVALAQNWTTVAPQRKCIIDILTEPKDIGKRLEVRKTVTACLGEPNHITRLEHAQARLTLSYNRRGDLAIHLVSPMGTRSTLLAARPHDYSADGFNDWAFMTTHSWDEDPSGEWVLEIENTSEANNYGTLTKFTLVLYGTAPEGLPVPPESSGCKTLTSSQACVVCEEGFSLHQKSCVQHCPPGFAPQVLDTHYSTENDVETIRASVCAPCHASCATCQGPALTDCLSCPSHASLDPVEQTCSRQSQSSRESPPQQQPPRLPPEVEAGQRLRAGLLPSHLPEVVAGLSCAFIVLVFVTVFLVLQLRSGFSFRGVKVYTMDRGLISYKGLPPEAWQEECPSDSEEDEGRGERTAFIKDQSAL

In the case of CAQTRGLLGCAGNASASA [HC678], the “furin cleavage Z-score” value was 0.117 (inactive) (7.5 min), -0.157 (inactive) (15 min) and -0.705 (inactive) (30 min).
The matching figures for CASMLTDPSHAGNASASA [HC1247]: 0.787 (inactive), 1.14 and 0.981 (inactive).
As for CADFERSRAFAGNASASA [FS-1845], the “furin cleavage Z-score” value is, setting by setting: (7.5 min) -0.875 (inactive); (15 min) -0.501 (inactive); (30 min) -0.616 (inactive).
For the sequence CARKKRKIKEAGNASASA [FS-3191], the “furin cleavage Z-score” value runs as follows: (7.5 min) -0.575 (inactive); (15 min) -0.156 (inactive); (30 min) 2.36.
As for CARKKRKAAPAGNASASA [FS-2267], the “furin cleavage Z-score” value is 5.91 (active) (7.5 min), 5.87 (active) (15 min) and 5.5 (active) (30 min).
For the sequence CARKKRLISYAGNASASA [FS-2965], the “furin cleavage Z-score” value (7.5 min) was 0.348 (inactive), the “furin cleavage Z-score” value (15 min) was 3.83 (active) and the “furin cleavage Z-score” value (30 min) is 6.5 (active).
In the case of CARKKRKPEEAGNASASA [FS-3192], the “furin cleavage Z-score” value (7.5 min) is 0.523 (inactive), the “furin cleavage Z-score” value (15 min) worked out at 1.22 and the “furin cleavage Z-score” value (30 min) stood at 1.86.
On to CARFKRSAQFAGNASASA [FS-2663], for which the “furin cleavage Z-score” value by setting is: (7.5 min) 9.02 (active); (15 min) 10 (active); (30 min) 9.39 (active).
Take CARKKRMAKYAGNASASA [FS-2966]: the “furin cleavage Z-score” value is, setting by setting: (7.5 min) 5.67 (active); (15 min) 7.97 (active); (30 min) 8.42 (active).
As to CARHWTTQGCAGNASASA [HC309], the “furin cleavage Z-score” value (7.5 min) is 0.306 (inactive), the “furin cleavage Z-score” value (15 min) was -0.845 (inactive) and the “furin cleavage Z-score” value (30 min) was 0.176 (inactive).
For the sequence CAMEECFQHLAGNASASA [HC26], the “furin cleavage Z-score” value reads like this: (7.5 min) 0.765 (inactive); (15 min) 1.72; (30 min) 1.22.
The matching figures for CAILAGYGAGAGNASASA [HC1086]: -0.899 (inactive), -0.697 (inactive) and -0.69 (inactive).
The matching figures for CARKKRSEYYAGNASASA [FS-1957]: 5.84 (active), 8.3 (active) and 8.52 (active).
In the same order, the values of CARKSRSKSKAGNASASA [FS-3195] are 1.71, 0.576 (inactive) and 0.352 (inactive).
Turning to CARKKRQVPYAGNASASA [FS-2269], the “furin cleavage Z-score” value reads like this: (7.5 min) 7.32 (active); (15 min) 7.2 (active); (30 min) 5.84 (active).
The matching figures for CARKSRPNASAGNASASA [FS-2981]: 0.905 (inactive), -0.37 (inactive) and -0.749 (inactive).
In the same order, the values of CARKSRSPHNAGNASASA [FS-3224] are 7.07 (active), 8.27 (active) and 8.28 (active).
In the same order, the values of CARKKRSQTYAGNASASA [FS-1958] are 8.08 (active), 10.2 (active) and 9.02 (active).
Regarding CASVFLVGQLAGNASASA [HC302], the “furin cleavage Z-score” value was -1.01 (inactive) (7.5 min), 0.196 (inactive) (15 min) and -1.15 (inactive) (30 min).
In the same order, the values of CAGDEVDGAGAGNASASA [CS5] are -1.72 (inactive), -1.16 (inactive) and -2.65 (inactive).
In the case of CATTTSSEPAAGNASASA [HC1343], the “furin cleavage Z-score” value runs as follows: (7.5 min) 0.91 (inactive); (15 min) 0.314 (inactive); (30 min) 0.501 (inactive).
With CAVVLCSMSYAGNASASA [HC2025], the “furin cleavage Z-score” value was -0.0785 (inactive) (7.5 min), 0.317 (inactive) (15 min) and -1.45 (inactive) (30 min).
The matching figures for CAGSGKSTKVAGNASASA [HC777]: -0.846 (inactive), -1.25 (inactive) and -0.383 (inactive).
In the same order, the values of CATYGKFLADAGNASASA [HC808] are -0.371 (inactive), 0.314 (inactive) and -0.318 (inactive).
In the same order, the values of CAKLPLAVMGAGNASASA [HC1461] are -1.04 (inactive), 0.392 (inactive) and -1.13 (inactive).
Regarding CAKLGVPPLRAGNASASA [HC1616], the “furin cleavage Z-score” value (7.5 min) was -0.0832 (inactive), the “furin cleavage Z-score” value (15 min) was -1.53 (inactive) and the “furin cleavage Z-score” value (30 min) is 0.294 (inactive).
Consider CARKKRSAQNAGNASASA [FS-2036], for which the “furin cleavage Z-score” value reads like this: (7.5 min) 11.7 (active); (15 min) 14 (active); (30 min) 8.93 (active).
Turning to CARKKRISANAGNASASA [FS-1827], the “furin cleavage Z-score” value (7.5 min) is 0.255 (inactive), the “furin cleavage Z-score” value (15 min) is 0.21 (inactive) and the “furin cleavage Z-score” value (30 min) is -0.0863 (inactive).
The matching figures for CAQKKRSAQYAGNASASA [FS-2878]: 0.0672 (inactive), 0.984 (inactive) and 2.02.
The matching figures for CATREAFRRGAGNASASA [FS-883]: -0.796 (inactive), -0.878 (inactive) and -1.14 (inactive).
The matching figures for CALTARFRRGAGNASASA [FS-1374]: 10.8 (active), 12 (active) and 9.56 (active).
On to CARTGRQVLGAGNASASA [FS-3104], for which the “furin cleavage Z-score” value is, setting by setting: (7.5 min) 0.169 (inactive); (15 min) -0.821 (inactive); (30 min) -1.11 (inactive).
For CAIHARFRRGAGNASASA [FS-250], the “furin cleavage Z-score” value (7.5 min) is 11.1 (active), the “furin cleavage Z-score” value (15 min) was 12.1 (active) and the “furin cleavage Z-score” value (30 min) is 9.69 (active).
Regarding CARTDRCRRGAGNASASA [FS-1483], the “furin cleavage Z-score” value (7.5 min) is 7.57 (active), the “furin cleavage Z-score” value (15 min) is 8.52 (active) and the “furin cleavage Z-score” value (30 min) was 8.04 (active).
In the same order, the values of CAAYDIIICDAGNASASA [HC815] are -1.2 (inactive), -0.574 (inactive) and -0.848 (inactive).
The matching figures for CAVVGVVCAAAGNASASA [HC1107]: 0.556 (inactive), -0.0757 (inactive) and -0.152 (inactive).
In the same order, the values of CAVQGLLRFCAGNASASA [HC618] are -0.0765 (inactive), 0.463 (inactive) and -0.436 (inactive).
On to CAGVPRSFRGAGNASASA [TR2], for which the “furin cleavage Z-score” value runs as follows: (7.5 min) 0.299 (inactive); (15 min) -0.905 (inactive); (30 min) -1.74 (inactive).
CALARRSRRGAGNASASA [FS-816]: the “furin cleavage Z-score” value runs as follows: (7.5 min) 7.83 (active); (15 min) 7.63 (active); (30 min) 6.48 (active).
As for CALASRRYRGAGNASASA [FS-547], the “furin cleavage Z-score” value (7.5 min) was -0.863 (inactive), the “furin cleavage Z-score” value (15 min) was -0.493 (inactive) and the “furin cleavage Z-score” value (30 min) was -0.101 (inactive).
The matching figures for CAIIKRSAWEAGNASASA [FS-2408]: -0.767 (inactive), -0.224 (inactive) and -0.00284 (inactive).
The matching figures for CAIRKRDRRGAGNASASA [FS-1016]: 12 (active), 13.2 (active) and 9.35 (active).
The matching figures for CAPANRSRRGAGNASASA [FS-67]: 10.1 (active), 11.8 (active) and 9.38 (active).
With CAIIKRSRRGAGNASASA [FS-1344], the “furin cleavage Z-score” value (7.5 min) was 6.89 (active), the “furin cleavage Z-score” value (15 min) is 7.38 (active) and the “furin cleavage Z-score” value (30 min) is 7.28 (active).
Regarding CAPFVSCQRGAGNASASA [HC1164], the “furin cleavage Z-score” value is 0.755 (inactive) (7.5 min), 0.834 (inactive) (15 min) and -0.509 (inactive) (30 min).
